VP16 counter: VP16 counterscreen qHTS for inhibitors of ROR gamma transcriptional activity; Drosophila S2 Gal4-VP16 UAS-luciferase, luminescence, 20 h; Potency, µM (titrated, usually from 53.6 µM), actives largely listed as inhibitors; 310,000 compounds, 3.5% hits;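 also: Gal4-VP16 expression switched on by copper sulfate through the metallothionein promoter; nearly all actives have a fitted effect of over 50% in size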
RORg inh: qHTS for inhibitors of ROR gamma transcriptional activity. Drosophila S2 Gal4-RORgamma UAS-luciferase reporter, 20 h. 310,000 compounds, 5.4% hits. Potency, µM (top dose mostly 53.6 µM), actives largely listed as inhibitors; also: nearly all actives have a fitted effect of over 60% in size
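Luminescence from a UAS-regulated Photinus luciferase reporter in stably transfected Drosophila Schneider cells is measured; decreased signal marks ROR gamma inhibition. Fusion expression is induced by 700 uM copper sulfate for 20 hr.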
B2AR arrestin: qHTS assay of beta-arrestin-biased ligands of beta2-adrenergic receptor | Beta-2 adrenergic receptor (Homo sapiens), P07550 | beta-arrestin recruitment to beta2AR, cell-based reporter | Potency, µM (titrated, usually from 46.1 µM), most hits filed as activators | 330,000 compounds, 0.02% hits; also: nearly all actives have a fitted effect of over 65% in size
TSHR antag: Antagonists of the Thyroid Stimulating Hormone Receptor: HTS campaign | Thyrotropin receptor (Homo sapiens), P16473 | TSHR-expressing cells, TSH-stimulated cAMP HTRF, 2 h; hits give low values | activity change, negative = inhibition, % at 11.5 µM | 330,000 compounds, 0.2% hits | AID 504810, 2011;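 active = activity change below a set negative limit, meaning inhibition stronger than a set level, cut at about -70% in these data; inconclusive = activity change between two set negative limits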
Target sequence (P16473 whole entry, looked up): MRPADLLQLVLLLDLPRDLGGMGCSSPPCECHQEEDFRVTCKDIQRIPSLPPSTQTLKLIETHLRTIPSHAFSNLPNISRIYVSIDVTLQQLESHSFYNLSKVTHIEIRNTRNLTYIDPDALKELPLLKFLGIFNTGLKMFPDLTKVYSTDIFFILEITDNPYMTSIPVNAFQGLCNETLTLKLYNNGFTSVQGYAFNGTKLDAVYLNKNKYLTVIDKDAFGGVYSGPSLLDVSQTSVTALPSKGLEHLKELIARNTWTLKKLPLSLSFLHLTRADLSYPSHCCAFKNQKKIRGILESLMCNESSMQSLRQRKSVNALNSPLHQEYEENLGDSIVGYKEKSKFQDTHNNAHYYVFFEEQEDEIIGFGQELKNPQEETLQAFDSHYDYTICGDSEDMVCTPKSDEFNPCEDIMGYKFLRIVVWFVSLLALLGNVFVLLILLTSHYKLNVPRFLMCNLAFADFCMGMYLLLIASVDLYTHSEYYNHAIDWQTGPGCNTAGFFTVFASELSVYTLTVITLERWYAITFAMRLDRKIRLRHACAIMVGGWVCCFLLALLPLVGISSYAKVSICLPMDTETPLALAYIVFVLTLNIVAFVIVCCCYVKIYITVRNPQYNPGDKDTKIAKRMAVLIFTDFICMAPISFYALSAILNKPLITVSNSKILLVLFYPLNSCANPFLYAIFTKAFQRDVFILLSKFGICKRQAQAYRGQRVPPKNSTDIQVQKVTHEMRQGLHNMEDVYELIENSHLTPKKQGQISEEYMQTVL
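Competitive HTRF cAMP read-out (cryptate anti-cAMP antibody, cAMP-d2; 30 min, room temperature) in freshly harvested TSHR cells. Compounds added before TSH at EC80 (4nM final), followed by 2 hours' incubation at 37 deg C.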
ELG1 repair inh: qHTS screen for small molecules that inhibit ELG1-dependent DNA repair in human embryonic kidney (HEK293T) cells expressing luciferase-tagged ELG1 | HEK293T ELG1-luciferase reporter, luminescence, 16 h; DNA damage induced by 5-fluorouridine | Potency, µM (top dose mostly 46.1 µM), hits mostly inhibitors | 330,000 compounds, 2.3% hits; also: nearly all actives have a fitted effect of over 55% in size
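Step one: seed 2,000 cells per well. Step two: pin-transfer compound or DMSO alongside 5-fluorouridine. Step three: incubate 16 hr, 37 °C, 5% CO2. Step four: add ONE-Glo, wait 30 min, read luminescence.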
A number is an active result; . = inactive; ? = inconclusive; / = not tested or not shown; [ ] = another dose, or the depositor's remark. Compounds with a hit are over-represented: about 7.5% of the library has one in this group of screens. Unless noted, calls follow the shape of the dose curve; as a rule, active = well fitted curve in the direction sought with a large enough effect; inconclusive = small, poorly fitted or top-dose-only effect, or another doubt; inactive = no such curve, though single readings can be large; an effect the other way counts as inactive or inconclusive.

SMILES | VP16 counter | RORg inh | B2AR arrestin | TSHR antag | ELG1 repair inh
O=C(CSc1nc2ccccc2s1)N1CCCCC1 | . | . | . | . | ?
COc1ccc(-c2nc3nc(SC)nn3cc2C)cc1F | 25µM | . | . | . | .
C=CCNc1nc(N)c([N+](=O)[O-])c(Nc2ccccc2OC)n1 | . | . | . | . | .
Cc1cccc(OCC(=O)NCCNC(=O)c2ccccn2)c1 | . | . | . | . | .
CCN(CC)S(=O)(=O)c1cccc(C(=O)N/N=C(\C)c2cccs2)c1 | ? | 3.5µM | . | . | ?
CCn1c(NC(=O)c2ccc(COc3ccc(C)cc3[N+](=O)[O-])o2)nc2ccccc21 | 5.01µM | 2.24µM | . | . | ?
NC(=O)SCC(=O)Nc1cccc(Cl)c1 | ? | 10µM | . | . | .
COc1cccc(-c2nn(-c3ccccc3)cc2C(=O)OCC(=O)Nc2ncc(Cl)cc2Cl)c1 | . | ? | . | . | 20.6µM
CC(=O)Nc1ccc(C(=O)N/N=C/c2cc(Br)cc(Br)c2O)cc1 | . | 5µM | . | . | ?
CC1CCc2nc(NC(=O)C3COc4ccccc4O3)sc2C1 (centres undefined) | 10µM | ? | . | . | ?
CC(/C=C/c1ccco1)=N\NC(=O)c1cccc(Cl)c1 | 3.5µM | 4µM | . | . | .
Cc1ccc(S(=O)(=O)N[C@H]2COC(=O)[C@H](C)COC(=O)[C@H](C)NC(=O)C/C=C\[C@H]2C)cc1 | .[10 µM] | .[10 µM] | / | / | /
CCOc1ccc(NC(=S)N(CCN2CCOCC2)Cc2ccc3c(c2)CCCN3CC)cc1 | ? | 6.3µM | . | . | ?
CC(C)(C)OC1NS(=O)(=O)OCC1NCOC(Cl)(Cl)Cl (centres undefined) | 22µM | 10µM | . | . | .
COc1cc(/C=N\Nc2nc3ccccc3[nH]2)cc(OC)c1OC | . | . | . | . | .
COc1ccccc1/C=N/NC(=O)c1c(-c2ccccc2)noc1C | . | . | . | . | .
COCCNC(=S)N/N=C(\C)CCc1ccc2c(c1)OCO2 | 10µM | 4.47µM | ? | . | .
CCn1c(C)nc2cc(C(=O)N/N=C/c3cccc(O)c3O)ccc21 | 11.2µM | 2.24µM | . | . | ?
Cc1ccc(S(=O)(=O)N2CCN(C(=O)COC(=O)CCOc3ccc(C(C)(C)C)cc3)CC2)cc1 | / | / | . | . | .
O=C(C[C@H]1C/C=C\C[C@@H](Cc2ccc(F)cc2)C(=O)OC[C@H]2CCCN2C1=O)NCCO | / | / | . | . | .
C/C(=N\Nc1cc(C)nc(-c2ccccc2O)n1)c1ccccc1O | . | . | . | . | ?
N/C(=C\C(=O)c1cc(Cl)ccc1O)C(Cl)(Cl)Cl | ? | 4µM | ? | . | ?
S=C(Nc1ccc(Cl)cc1)NC1CC2CCCC(C1)N2C1CCCC1 (centres undefined) | . | . | . | . | .
COCc1nc2oc3ccc(F)cc3c(=O)c2cc1C(=O)OC | . | . | . | . | ?
Cc1cccc(NC(=S)NCc2ccco2)n1 | 4.5µM | 1.3µM | ? | . | .
SMILES | VP16 counter | RORg inh | B2AR arrestin | TSHR antag | ELG1 repair inh
CSc1nsc(SCC(=O)Nc2ccc(C(C)=O)cc2)n1 | . | . | . | . | ?
Cc1cccc(NC(=S)N(Cc2cccs2)Cc2cc3cc(C)ccc3[nH]c2=O)c1 | . | . | . | . | ?
COc1ccc(CC(=O)N2CCN(c3ccccn3)CC2)cc1OC | . | . | . | . | .
CCOC(=S)SCc1cn2cccc(C)c2n1 | . | 14µM | . | . | .
CSc1ccc(Cc2ccc(Cl)cc2Cl)nn1 | . | . | . | . | ?
CC(C)(C)NC(=O)C(=O)N/N=C/c1cccs1 | . | ? | . | . | ?
Cc1cccc(NC(=O)c2nc[nH]c2C(=O)NCCCNC(=O)c2[nH]cnc2C(=O)Nc2cccc(C)c2)c1 | / | / | . | . | 9.2µM
COc1cc(OC)c(OC)cc1/C=N/NC(=O)c1ccc(=O)n(C)c1 | . | . | . | . | .
Cc1ccc(/C=C/C(=O)Nc2ccc(Oc3ccccc3)cc2)o1 | ? | . | . | . | ?
C=C(C)COc1ccc(-c2[nH]ncc2-c2ccc(Br)cc2)c(O)c1 | 10µM | 7.94µM | . | . | ?
COCCCNC(=S)N/N=C/c1ccc(O)cc1O | . | . | . | . | .
O=C(Nc1nc2ccc(Cl)cc2s1)c1ccco1 | ? | ? | . | . | ?
OCCNC(=S)Nc1ccc(Oc2ccccc2)cc1 | . | . | . | . | .
CCN1CCN(Cc2ccc(NC(=O)c3ccc(C)c(NC(=O)c4cccc5[nH]ccc45)c3)cc2C(F)(F)F)CC1 | . | 6.3µM | . | . | ?
Cc1cc(CC(C)C)n(-c2nc3ccccc3c(=O)n2OCc2ccccc2)n1 | ? | 1.6µM | . | . | .
Fc1ccccc1-n1c(-c2ccc3ccccc3n2)n[nH]c1=S | ? | 1.41µM | . | . | .
CCCCOc1ccc(C(=O)Nc2cccc(C)n2)cc1 | ? | ? | . | . | ?
CCN1CCCc2cc(CN(CCN3CCOCC3)C(=S)Nc3ccc(OC)cc3)ccc21 | .[10 µM] | ? | . | . | .
CCCCCCCCCCOCCC(=O)O | . | . | / | / | /
CCOC(=O)[C@@H]1[C@H]2COc3ccc(Br)cc3[C@@H]2N2C(=O)N(c3ccccc3)C(=O)[C@@]12C | . | 10µM | . | . | .
Cc1cc(S(=O)(=O)N2CCN=C2c2ccccc2)c(C)cc1Cl | . | 1.3µM | . | . | .
CCN(CC(=O)NC(=O)Nc1ccccc1F)Cc1ccccc1 | / | / | . | . | .
COc1cc(Nc2c3c(nc4ccccc24)CCCC3)cc(OC)c1OC | . | 11µM | . | . | ?
CCOC(=O)N1CCC(NC(=O)c2ccc3c(c2)N(Cc2ccc(F)cc2)CCS3)CC1 | . | . | . | . | 18.4µM
CCC(=O)Nc1cccc(NC(=O)c2cccc([N+](=O)[O-])c2C)c1 | ? | . | . | . | 23µM
COc1ccc(NC(=O)N2CC3(CCN(C(=O)c4cc(C(F)(F)F)cc(C(F)(F)F)c4)CC3)C2)cc1 | . | . | / | / | /
Cc1cc(C(=O)COC(=O)c2ccc([N+](=O)[O-])o2)c(C)n1CC1CCCO1 (centres undefined) | . | 20µM | . | . | .
CC1(C)OC(=O)C=C[C@]2(C)[C@H]3CC[C@@]4(C)[C@H](C(=O)O)OC(=O)[C@H]5O[C@]54[C@]3(C)C(=O)C[C@@H]12 | / | / | . | . | .
Cc1ccccc1OCC(=O)NC(=S)Nc1ccccc1N1CCN(S(C)(=O)=O)CC1 | ? | 10µM | . | . | .
O=c1c2c(nc3c(-c4cccc(Br)c4)c[nH]n13)CCCC2 | 3.16µM | 2.51µM | . | . | ?

Bioassay records from PubChem.
